A selection: hits, their analogues and other compounds. The true share with any hit is near 3.4%.
FBW7 act: FBW7 E3 ligase activators, primary screen, biochemical, AlphaScreen, human; F-box/WD repeat-containing protein 7 (Homo sapiens), Q969H0; AlphaScreen FBW7–phospho-cyclin E peptide binding, activator screen; AID 1259310, 2017; normalized activity (activation), % at 26.1 µM; 650,000 tested, 0.13% active; in the data active = normalized activity above about 1.9%;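 also: purified mutant Fbw7 with reduced substrate affinity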
GPR151 ag: activators of human GPR151, primary screen, cell-based, PathHunter beta-arrestin, luminescence. PathHunter beta-arrestin GPR151 cells. 650,000 tested, 1% active. G-protein coupled receptor 151 (Homo sapiens), Q8TDV0. activation, % at 11.2 µM; in the data active = activation above about 4.9%
TEAD-YAP inh: TEAD-YAP interaction inhibition, primary screen, TEAD-YAP interaction inhibitor project, luminescence, HEK-TIYL cells; TEAD-Gal4/YAP UAS-luciferase luminescence; 640,000 tested, 1.4% active; inhibition, % at 9.12 µM; in the data active = inhibition above about 32%
MITF primary: MITF inhibitors, primary screen, biochemical, AlphaScreen, human; Microphthalmia-associated transcription factor (Homo sapiens), O75030; AlphaScreen MITF homodimerization, bead proximity signal; inhibition, % at 2.6 µM; 650,000 tested, 0.91% active; AID 1259374, 2018; in the data active = inhibition above about 50%
Target sequence (O75030 whole entry, looked up): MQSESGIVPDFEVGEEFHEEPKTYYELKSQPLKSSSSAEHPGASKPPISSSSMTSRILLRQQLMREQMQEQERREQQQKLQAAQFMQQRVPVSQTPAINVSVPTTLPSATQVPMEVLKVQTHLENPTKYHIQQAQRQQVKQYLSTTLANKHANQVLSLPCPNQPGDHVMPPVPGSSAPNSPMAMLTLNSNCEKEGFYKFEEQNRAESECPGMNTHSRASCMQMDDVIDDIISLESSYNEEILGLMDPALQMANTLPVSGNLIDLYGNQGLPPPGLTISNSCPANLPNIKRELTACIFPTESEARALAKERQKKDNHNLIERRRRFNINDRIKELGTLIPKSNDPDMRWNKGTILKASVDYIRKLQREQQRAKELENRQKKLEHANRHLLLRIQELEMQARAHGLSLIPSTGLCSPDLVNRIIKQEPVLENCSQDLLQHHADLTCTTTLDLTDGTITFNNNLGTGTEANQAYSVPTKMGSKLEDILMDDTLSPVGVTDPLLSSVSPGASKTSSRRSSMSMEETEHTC
MITF inh conf: MITF inhibitors, retest of hits, confirmation, biochemical, AlphaScreen, triplicate; AID 1259372, 2018; inhibition, % at 2.6 µM; 4,700 tested, 16% active; shares compounds with MITF primary; AlphaScreen MITF homodimerization, biotin/His-MITF beads;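 active = inhibition above a cutoff derived from the DMSO control wells, cut at about 28% in these data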;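 also: inhibitors lower the bead chemiluminescence by keeping MITF from dimerizing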
AlphaScreen DR: AlphaScreen optical interference compounds, dose response, counter-screen, biochemical, HTS; IC50, µM; AID 1259373, 2018; shares compounds with MITF primary; 480 tested, 6% active; AlphaScreen optical interference counterscreen, cell-free; call rule not given here
AS interf ctr: AlphaScreen optical interference compounds, counter-screen for MITF inhibitor project, biochemical, triplicate. LysRS AlphaScreen counterscreen, signal interference. inhibition, % at 2.6 µM. AID 1259376, 2018. shares compounds with MITF primary. 4,700 tested, 7.6% active;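 active = inhibition above a cutoff derived from the DMSO control wells, cut at about 30% in these data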
Of the large screens only hits and unclear results are named; the others gave an inactive call (follow-up assays come after a bar, where shown); ! = not confirmed by another sample.

COc1cc(CNc2nccn3c(-c4ccsc4)cnc23)cc(OC)c1OC	none
COc1cc(Nc2cc(C)nc(N3CCc4ccccc4C3)n2)cc(OC)c1OC	none
C=CCOC(=O)c1[nH]c2c(c1C)C(=O)CC(c1cc(OC)ccc1OC)C2 (stereo unspecified)	TEAD-YAP inh 42
CN(CCCNc1nc(=S)[nH]c2ccccc12)Cc1ccccc1	none
O=C(CCn1cnnn1)N1CCCC1c1nc2ccccc2[nH]1 (stereo unspecified)	none
COC(=O)c1sc2ccccc2c1NC(=O)c1sc2ccccc2c1Cl	none
O=C(c1[nH]ncc1Br)N1CCC[C@H]1[C@H](O)c1nc2ccccc2s1	none
COc1cccc(CN2CCC(C(=O)N3CCN(c4ccccc4F)CC3)CC2)c1OC	MITF primary 52 | MITF inh conf inactive | AS interf ctr inactive
Clc1ccccc1CN1CCN(Cc2ccccn2)CC1	MITF primary 74 | MITF inh conf inactive | AS interf ctr inactive
COc1cc(CN2CCN(Cc3ccc(C(F)(F)F)cc3)CC2)cc2c1OCO2	MITF primary 61 | MITF inh conf inactive | AS interf ctr 37
O=S(=O)(CCN1CCCCC1)Oc1ccccc1	MITF primary 58 | MITF inh conf inactive | AS interf ctr inactive
Cc1cccc(CN2CCN(S(=O)(=O)c3ccccc3[N+](=O)[O-])CC2)c1	MITF primary 59.1 | MITF inh conf 45.5 | AlphaScreen DR inactive | AS interf ctr inactive
COc1cccc(CNCc2ccncc2)c1	none
Cc1cc(C(=O)COc2ncnc3sccc23)c(C)n1CC1COc2ccccc2O1 (stereo unspecified)	none
COc1ccc(C2=CSC3=NS(=O)(=O)CCN23)cc1	none
CCN(CC)CCCNC(C)C(=O)Nc1cc(C)on1 (stereo unspecified)	MITF primary 79.6 | MITF inh conf inactive | AS interf ctr inactive
c1ccc(Nc2nc(Nc3ccccc3)c3ncn(-c4ccsc4)c3n2)cc1	none
O=C(C1CCCN(Cc2cccc([N+](=O)[O-])c2)C1)N1CCc2ccccc2C1 (stereo unspecified)	MITF primary 51 | MITF inh conf inactive | AS interf ctr inactive
Cc1cc(OCCCNCCN)ccc1C(C)C	none
COc1ccccc1NC(=O)N1CCC(C(=O)Nc2cc(C)cc(C)c2)CC1	none
O=C(C1CCCN(Cc2cccc(F)c2)C1)N1CCCCCC1 (stereo unspecified)	none
N#Cc1cccc(NC(=O)CSc2nncs2)c1	MITF primary 52.7 | MITF inh conf inactive | AS interf ctr inactive
O=C(CCc1ccccc1)NCC(=O)N/N=C/c1cn[nH]c1-c1ccccc1	none
O=C(CNCCN1CCCCC1)Nc1ccc(N2CCCCC2)cc1	MITF primary 94 | MITF inh conf inactive | AS interf ctr inactive
O=C1N(Cc2cccnc2)C[C@@H]2C[C@@H](c3ccc(Oc4ncccn4)cc3)N3CCC[C@@]123	none
Cc1ccc(S(=O)(=O)N2CCCCC2CCNC(=O)C(=O)NCc2cccnc2)cc1 (stereo unspecified)	TEAD-YAP inh 36.3
c1nc(NCC2CCCO2)c2c3c(sc2n1)CCCC3 (stereo unspecified)	none
Cn1c(-c2ccc(F)cc2)cnc1NCc1ccccc1	MITF primary 59 | MITF inh conf inactive | AS interf ctr inactive
NS(=O)(=O)c1ccc(N=Cc2ccc[nH]2)cc1	none
CN(C)c1ccc(NC2CC(=O)N(c3ccc(O)cc3)C2=O)cc1 (stereo unspecified)	MITF primary 71 | MITF inh conf 30 | AS interf ctr 31
CC1CN(CC(O)COc2ccc3ccccc3c2)CC(C)O1 (stereo unspecified)	none
COc1cc(CN2CCC(C(=O)N3CCN(Cc4ccccc4)CC3)CC2)ccc1O	MITF primary 60 | MITF inh conf inactive | AS interf ctr inactive
COc1cc(CN2CCN(Cc3ccc(F)cc3)CC2)cc(OC)c1OC	MITF primary 83.6 | MITF inh conf inactive | AS interf ctr inactive
c1ccc(CN2CCN(CCOCCOc3ccccc3)CC2)cc1	MITF primary 83 | MITF inh conf inactive | AS interf ctr inactive
O=C(/C=C/c1ccco1)NCCCCCCNC(=O)/C=C/c1ccco1	MITF primary 55 | MITF inh conf 69 | AlphaScreen DR inactive | AS interf ctr inactive
C(=N\Nc1nncc2ccccc12)/c1ccccn1	TEAD-YAP inh 78, MITF primary 82 | MITF inh conf inactive | AS interf ctr inactive
CCOC(=O)C1=C(C)Nc2ncnn2C1c1ccc(SC)cc1 (stereo unspecified)	none
CCC(C)NC(=O)c1c(C(F)(F)F)nc2ccc(C)cn12 (stereo unspecified)	none
CCCCOc1ccc(NC(=O)CN2CCN(C(C)=O)CC2)cc1	MITF primary 66.0 | MITF inh conf inactive | AS interf ctr inactive
Cc1cccc(N=c2sc(C3=c4ccccc4=NC3=O)c(O)n2-c2cccc(C)c2)c1	none
CCc1ccc(C(=O)NC(C(=O)NCC2CCCO2)C(C)C)cc1 (stereo unspecified)	MITF primary 67.4 | MITF inh conf inactive | AS interf ctr inactive
O=C(Nc1ccc(Oc2ccccc2)cc1)c1cnc(-c2cccs2)s1	MITF primary 53 | MITF inh conf inactive | AS interf ctr inactive
CCN(CC)c1nc(Nc2ccccc2)nc(Nc2cc(OC)c(OC)c(OC)c2)n1	none
CC(=O)Nc1ccc(Nc2nc(NCCCN3CCCC3=O)nc3c2ncn3C2CCCCC2)cc1	none
COc1cccc(CN2CCC(CNc3ccc(-c4ccncc4)cc3)C2)c1 (stereo unspecified)	MITF primary 63 | MITF inh conf 61 | AlphaScreen DR inactive | AS interf ctr inactive
COc1ccc(OC)c(N(CC(=O)NCCSCc2ccco2)S(C)(=O)=O)c1	none
C[C@@H](O)[C@@H]1NC(=O)[C@H]2CN(C(=O)NCc3ccccc3)CCN2C1=O	MITF primary 75.3 | MITF inh conf 72.1 | AlphaScreen DR inactive | AS interf ctr inactive
COc1cc(CN2CCN(Cc3ccc4ccccc4c3)CC2)cc(OC)c1OC	MITF primary 60 | MITF inh conf inactive | AS interf ctr inactive
O=C(NCCCn1ccnc1)NC(C(F)(F)F)C(F)(F)F	none
Cc1cc(/C=C2/C(=N)N3C=CSC3=NC2=O)c(C)n1-c1ccc(Cl)cc1	none
CC(=O)Nc1ccccc1Nc1cc(Nc2ccc3c(c2)CC(=O)N3)ncc1C(F)(F)F	TEAD-YAP inh 41
CCC(C)NS(=O)(=O)c1ccc(NC(=O)CN2CCOCC2)cc1 (stereo unspecified)	MITF primary 54.1 | MITF inh conf inactive | AS interf ctr inactive
Fc1ccc(C2=CC(c3ccc(Cl)cc3)n3nnnc3N2)cc1 (stereo unspecified)	none
CCOC(=O)CCCNC(=O)COC(=O)/C=C/c1ccc(O)c(OC)c1	none
CNC(=O)c1c(NC(=O)c2cccc(Br)c2)sc2c1CCC2	none
Cc1cnc(Nc2nc3ccccc3n2C)nc1Nc1ccccc1	MITF primary 73 | MITF inh conf inactive | AS interf ctr inactive
O=C(Nc1ccc(Cl)c(C(F)(F)F)c1)c1ccc(Br)o1	none
CCOC(=O)c1c(C)[nH]c(C(=O)CSc2nnc(NCc3ccccc3)s2)c1C	none
CCSc1ccccc1C(=O)NCc1ccc2c(c1)OCO2	MITF primary 75 | MITF inh conf inactive | AS interf ctr inactive

Screens from PubChem.
